Source: PubChem BioAssay
Calls of active or inactive are those of the source.

Legend:
[1] = small molecules captured by biotinylated probe aFSTL3 – biochemical, small-molecule microarray, fluorescence 635/667, stem cell growth factor project, primary screen (AID 1064); conditions: higher = more signal;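 also: measures binding of the biotinylated anti-FSTL3 antibody to printed compounds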
[2] = binders from COS7 lysate, DM2A8 probe, primary screen, torsin A project, cell lysate, small-molecule microarray, fluorescence 635/667 (AID 1065); conditions: higher = more signal, COS7 lysate expressing mutant human TOR1A
[3] = small molecules captured by biotinylated probe aFGF2 – biochemical, small-molecule microarray, fluorescence 635/667, stem cell growth factor project, primary screen (AID 1067); conditions: higher = more signal;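 also: measures binding of biotinylated aFGF2 protein to printed compounds on slides; z-score merges feature fluorescence and signal-to-noise across triplicate slides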
[4] = small molecules captured by biotinylated probe aFGF10 – biochemical, small-molecule microarray, fluorescence 635/667, stem cell growth factor project, primary screen (AID 1071); conditions: higher = more signal;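 also: score merges 667 nm spot intensity and signal to noise from triplicate slides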
[5] = target: Neurogenic locus notch homolog protein 2 (Homo sapiens) (UniProt Q04721); experiment: small molecules binding Notch2 protein – biochemical, small-molecule microarray, 635 nm fluorescence, stem cell growth factors, primary screen (AID 1073); conditions: higher = more signal
Sequence of Neurogenic locus notch homolog protein 2 (Homo sapiens) (Q04721 whole entry, looked up, canonical isoform): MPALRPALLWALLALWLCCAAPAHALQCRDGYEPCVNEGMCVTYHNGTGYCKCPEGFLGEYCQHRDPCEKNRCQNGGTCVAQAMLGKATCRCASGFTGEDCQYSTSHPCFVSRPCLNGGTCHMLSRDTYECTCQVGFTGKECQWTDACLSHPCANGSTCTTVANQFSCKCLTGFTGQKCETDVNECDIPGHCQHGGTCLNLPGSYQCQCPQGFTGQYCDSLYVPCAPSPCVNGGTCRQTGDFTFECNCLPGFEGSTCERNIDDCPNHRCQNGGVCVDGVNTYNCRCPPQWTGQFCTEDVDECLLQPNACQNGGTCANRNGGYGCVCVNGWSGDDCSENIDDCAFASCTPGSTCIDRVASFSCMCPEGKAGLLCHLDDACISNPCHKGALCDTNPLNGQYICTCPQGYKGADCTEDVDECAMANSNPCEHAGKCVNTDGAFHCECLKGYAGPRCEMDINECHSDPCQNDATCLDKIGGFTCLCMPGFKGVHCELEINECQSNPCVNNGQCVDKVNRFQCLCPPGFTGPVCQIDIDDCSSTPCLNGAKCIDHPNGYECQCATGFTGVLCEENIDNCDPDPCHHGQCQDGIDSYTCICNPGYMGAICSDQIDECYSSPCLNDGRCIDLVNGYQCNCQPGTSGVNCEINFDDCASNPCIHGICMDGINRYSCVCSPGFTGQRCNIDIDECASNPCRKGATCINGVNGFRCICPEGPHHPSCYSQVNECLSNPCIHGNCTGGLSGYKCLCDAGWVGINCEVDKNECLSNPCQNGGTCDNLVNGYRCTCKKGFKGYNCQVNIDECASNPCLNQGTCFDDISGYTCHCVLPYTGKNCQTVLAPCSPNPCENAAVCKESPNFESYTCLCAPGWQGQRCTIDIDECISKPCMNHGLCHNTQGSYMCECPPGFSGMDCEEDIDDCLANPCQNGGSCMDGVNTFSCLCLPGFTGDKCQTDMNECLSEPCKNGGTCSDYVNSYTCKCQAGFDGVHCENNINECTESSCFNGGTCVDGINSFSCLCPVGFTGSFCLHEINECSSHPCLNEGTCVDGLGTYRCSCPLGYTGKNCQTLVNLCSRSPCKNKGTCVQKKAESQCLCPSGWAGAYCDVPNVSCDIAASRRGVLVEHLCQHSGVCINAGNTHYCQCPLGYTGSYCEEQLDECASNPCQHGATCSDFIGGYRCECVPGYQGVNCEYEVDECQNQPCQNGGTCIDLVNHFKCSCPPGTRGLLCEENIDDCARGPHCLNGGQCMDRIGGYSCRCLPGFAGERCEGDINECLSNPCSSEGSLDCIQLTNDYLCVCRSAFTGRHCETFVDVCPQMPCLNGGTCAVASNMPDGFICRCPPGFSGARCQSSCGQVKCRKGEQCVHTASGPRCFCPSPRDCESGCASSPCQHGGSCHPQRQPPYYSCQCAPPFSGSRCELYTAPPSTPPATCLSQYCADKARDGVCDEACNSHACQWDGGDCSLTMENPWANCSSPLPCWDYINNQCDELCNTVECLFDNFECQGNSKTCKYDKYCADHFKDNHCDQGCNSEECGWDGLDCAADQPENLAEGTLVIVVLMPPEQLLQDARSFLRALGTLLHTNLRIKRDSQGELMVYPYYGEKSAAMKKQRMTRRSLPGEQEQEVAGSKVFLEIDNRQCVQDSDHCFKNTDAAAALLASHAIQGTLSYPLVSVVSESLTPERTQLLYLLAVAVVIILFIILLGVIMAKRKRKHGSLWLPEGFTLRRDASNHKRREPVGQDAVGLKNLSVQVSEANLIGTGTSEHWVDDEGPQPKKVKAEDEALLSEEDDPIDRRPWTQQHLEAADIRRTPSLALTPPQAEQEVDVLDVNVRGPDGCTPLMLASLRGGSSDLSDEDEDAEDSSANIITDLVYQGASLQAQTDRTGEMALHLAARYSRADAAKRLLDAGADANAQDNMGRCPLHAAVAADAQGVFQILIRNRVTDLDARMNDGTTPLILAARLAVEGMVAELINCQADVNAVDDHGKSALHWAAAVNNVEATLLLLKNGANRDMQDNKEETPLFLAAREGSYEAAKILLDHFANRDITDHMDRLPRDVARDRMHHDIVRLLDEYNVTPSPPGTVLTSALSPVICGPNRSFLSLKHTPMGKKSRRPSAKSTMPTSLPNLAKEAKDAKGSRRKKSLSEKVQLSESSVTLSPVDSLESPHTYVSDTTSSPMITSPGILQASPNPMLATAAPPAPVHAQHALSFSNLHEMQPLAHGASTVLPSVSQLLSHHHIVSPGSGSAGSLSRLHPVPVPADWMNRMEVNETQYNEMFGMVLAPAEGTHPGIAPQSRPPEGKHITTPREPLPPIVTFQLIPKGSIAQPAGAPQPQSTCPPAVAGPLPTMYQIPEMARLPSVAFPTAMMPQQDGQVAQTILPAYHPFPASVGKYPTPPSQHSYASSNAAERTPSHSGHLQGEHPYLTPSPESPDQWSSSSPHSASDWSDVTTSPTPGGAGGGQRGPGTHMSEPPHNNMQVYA

[6] = target: Pro-neuregulin-1, membrane-bound isoform (Homo sapiens) (UniProt Q02297); experiment: small molecules binding neuregulin-1 protein – biochemical, small-molecule microarray, fluorescence 635/667, psychiatric disease protein project, primary screen (AID 1075); conditions: NRG1 binding, 635 nm fluorescence, higher = more signal;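 also: score combines 667 nm spot fluorescence with signal to noise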
Sequence of Pro-neuregulin-1, membrane-bound isoform (Homo sapiens) (Q02297 whole entry, looked up, the tested form may be a part, canonical isoform): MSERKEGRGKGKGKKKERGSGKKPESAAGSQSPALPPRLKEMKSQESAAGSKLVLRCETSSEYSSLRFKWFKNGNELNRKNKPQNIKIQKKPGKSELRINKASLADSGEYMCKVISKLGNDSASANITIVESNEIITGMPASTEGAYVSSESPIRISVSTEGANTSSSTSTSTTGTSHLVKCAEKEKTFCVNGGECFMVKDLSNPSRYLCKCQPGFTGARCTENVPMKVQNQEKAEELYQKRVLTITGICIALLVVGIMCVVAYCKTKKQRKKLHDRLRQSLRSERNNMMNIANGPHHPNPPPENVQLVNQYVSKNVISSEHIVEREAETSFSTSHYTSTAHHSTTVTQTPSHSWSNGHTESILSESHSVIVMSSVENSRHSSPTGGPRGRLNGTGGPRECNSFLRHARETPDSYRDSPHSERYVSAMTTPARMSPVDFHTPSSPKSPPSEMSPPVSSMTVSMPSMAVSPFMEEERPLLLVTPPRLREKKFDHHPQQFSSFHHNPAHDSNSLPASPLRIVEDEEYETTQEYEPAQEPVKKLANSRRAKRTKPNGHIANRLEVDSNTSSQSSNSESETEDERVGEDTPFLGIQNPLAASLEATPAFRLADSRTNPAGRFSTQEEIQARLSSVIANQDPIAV

[7] = tested on: Neuregulin-1 EGF-like domain; experiment: small molecules binding NRG1 EGF domain – biochemical, small-molecule microarray, 635 nm fluorescence, primary screen (AID 1081); conditions: higher = more signal;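 also: binding of the protein to compounds printed on small-molecule microarray slides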
[8] = FRG1 expression reporter modulators in myotubes – cell-based, C2C12 myotubes, firefly/Renilla luciferase, luminescence, FRG1 inhibition for FSHD, primary screen (AID 1084); conditions: FRG1 promoter luciferase, higher = more signal, called active from +8 up or from −8 down
[9] = small molecules captured by biotinylated probe aFST – biochemical, small-molecule microarray, fluorescence 635/667, stem cell growth factor project, primary screen (AID 1086); conditions: higher = more signal;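 also: score merges 667 nm fluorescence with signal-to-noise of each printed compound spot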
[10] = binders of probe aHhip on microarray, primary screen, stem cell growth factor project, biochemical, small-molecule microarray, fluorescence 635/667 (AID 1087); conditions: higher = more signal;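 also: score merges spot fluorescence at 667nm with spot signal to noise ratio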

Row | SMILES | composite z-score [1] | composite z-score [2] | composite z-score [3] | composite z-score [4] | composite z-score [5] | composite z-score [6] | composite z-score [7] | z-score [8] | composite z-score [9] | composite z-score [10]
1 | CC1(C)OCC(C(O)C2=CCCCC2=O)CO1 (stereo not given) | -0.495 | 0.547 | -0.0607 | 0.54 | 0.214 | 0.366 | 0.979 | 0.119 (inactive) | 0.753 | 0.065
2 | CO[C@@H]1COC(=O)CCC[C@@H](C)[C@H](OC)COC(=O)[C@H](Cc2ccccc2)NC(=O)CC=C[C@H]1C | -0.0731 | 1.42 | -0.186 | -0.904 | -1.13 | -0.87 | -1.25 | 0.0446 (inactive) | -0.104 | -0.134
3 | CC(=O)OC[C@H]1O[C@H](CCON=C[C@@H](C)[C@H](OCc2ccccc2)C(C)C)C=C[C@@H]1OC(C)=O | -0.567 | 0.57 | -0.101 | 0.114 | -0.113 | -0.114 | -0.339 | 0.447 (inactive) | 0.0538 | 0.312
4 | O=C(CS)NCCCCCNC(=O)[C@H]1C[C@H]2C(=O)N3CCC[C@H]3C(=O)N2[C@H]1c1cccc(OCCO)c1 | 0.32 | 1.52 | -0.0718 | 0.564 | -0.0686 | 0.665 | 1.35 | 0.556 (inactive) | 0.442 | 0.0274
5 | CO[C@H]1COC(=O)[C@H](C)COC(=O)CC=C[C@@H](C)[C@H](OC)COC(=O)CC=C[C@@H]1C | -0.654 | 0.682 | -0.226 | -0.0247 | -0.217 | -0.481 | -0.311 | 0.847 (inactive) | -0.08 | 0.0854
6 | CC(C)=CCCC(C)=CCON=C1[C@H]2CCn3c(=O)n(Cc4cc5c(cc4Cl)OCO5)c(=O)n3[C@H]2[C@H](O)[C@@H]2O[C@H]12 | -0.405 | 1.2 | -0.0481 | 0.262 | 0.405 | 0.0535 | 0.177 | 0.752 (inactive) | 0.661 | -0.328
7 | O=C1[C@H]2[C@H]3[C@H](O)[C@H](O)CC(=NOCc4ccccc4)[C@H]3CC[C@H]2C(=O)N1C[C@@H]1CCCO1 | -0.493 | -0.259 | -0.133 | 0.717 | 0.564 | 0.512 | 0.792 | -0.187 (inactive) | 0.14 | -0.123
8 | CC(C)CON=C1C[C@@H](O)[C@@H](O)[C@@H]2[C@@H]3C(=O)N(Cc4ccccc4)C(=O)[C@@H]3CC[C@@H]12 | -0.404 | 0.129 | -0.141 | 0.256 | 0.455 | -0.344 | 0.211 | 0.166 (inactive) | -0.313 | -0.199
9 | CCCCC(=C=CC[C@H](O)c1ccccc1OCCO)C[C@H](O)COCc1ccccc1 | -0.0094 | 0.273 | -0.12 | -0.249 | -0.673 | 0.716 | 0.554 | -1.01 (inactive) | 0.324 | -0.0296
10 | COc1ccc(O[C@H]2C=C[C@@H](c3ccccc3)O[C@@H]2COC(=O)CCC(C)=NO[C@H](C)c2cn([C@@H]3COC[C@H]3O)nn2)cc1 | -0.672 | 0.518 | -0.125 | 0.323 | 0.483 | 0.489 | 0.586 | 1.39 (inactive) | 0.0701 | -0.411
11 | CCc1cc2c(nc1CC)CCN(CCC(C)=NO[C@@H](C)c1cc(-c3c(C)cc(C)cc3C)no1)C2 | -0.291 | 0.0396 | -0.126 | -0.298 | -0.89 | 0.191 | -0.0858 | -1.01 (inactive) | -0.119 | 0.0187
12 | CS(=O)(=O)CCOC(=O)C1=CC(CCCO)=CC(c2cccs2)N(Cc2cccc(OC(F)(F)F)c2)C=C1C(=O)OCCS(C)(=O)=O (stereo not given) | -0.215 | 1.76 | -0.0753 | 0.0557 | 1.14 | 1.8 | 1.14 | -0.176 (inactive) | 0.425 | -0.191
13 | COc1ccc(O[C@H]2C=C[C@@H](c3ccccc3)O[C@@H]2COC(=O)CCC(C)=NOCC[C@@H]2C=C[C@H](OC(C)=O)[C@@H](COC(C)=O)O2)cc1 | -0.19 | 0.779 | -0.0363 | -0.171 | -0.086 | 0.0028 | -0.183 | 1.04 (inactive) | 0.406 | 0.305
14 | O=C1CCCC=C1C(O)CCOCc1ccccc1 (stereo not given) | -0.149 | 0.858 | -0.0753 | 0.0674 | -0.175 | -0.573 | 0.28 | 1.58 (inactive) | -0.0364 | -0.236
15 | O=C1C[C@@H](O)[C@@H](O)[C@@H]2[C@@H]3C(=O)N(Cc4ccc5c(c4)OCO5)C(=O)[C@@H]3CC[C@@H]12 | -0.612 | 0.196 | -0.149 | 0.833 | 0.651 | -0.13 | 0.568 | 0.324 (inactive) | 0.278 | 0.065
16 | CCOC(=O)C1=CCC(c2cc3ccccc3[nH]2)NC1 (stereo not given) | 1.31 | 0.758 | -0.0629 | -0.355 | 0.476 | 0.963 | 1.13 | 4.17 (inactive) | 0.77 | -0.156
17 | COC(=O)C1=C(C)[C@@H](O)[C@@H](C)[C@H](c2c(OC)c(OC)c(C)c(OC)c2OC)O1 | -0.511 | 0.487 | -0.131 | 0.166 | 0.239 | -0.412 | 0.0778 | -0.298 (inactive) | 0.0017 | -0.0645
18 | CN(C)CCCNC(=O)[C@@H]1c2ccccc2C(=O)N(Cc2cc(F)cc(C(F)(F)F)c2)[C@H]1c1ccc(CO)cc1 | 1.11 | 1.01 | -0.0692 | -0.436 | 0.102 | 1.33 | 1.36 | -1.19 (inactive) | -0.186 | 0.316
19 | C#C[C@@H]1Oc2ccccc2S(=O)(=O)N2CCC[C@H]12 | -0.311 | 0.143 | -0.114 | 0.0728 | 0.133 | -0.206 | -0.113 | -0.587 (inactive) | 0.214 | -0.0596
20 | C=CCOC(=O)[C@H]1[C@@H]2C(=O)O[C@@H](c3ccccc3)[C@@H](c3ccccc3)N2[C@@H](c2ccc(OCCOC(=O)[C@H]3C[C@H]4C(=O)N[C@@H](Cc5ccccc5)C(=O)N4[C@H]3c3ccc(O)cc3)cc2)[C@]12C(=O)Nc1ccccc12 | -0.298 | 0.0087 | -0.0692 | 0.349 | 0.355 | 0.188 | 1.29 | 0.458 (inactive) | 0.276 | -0.109
21 | O[C@@H](Cc1ccccc1)[C@H]1C2C=CCCC(c3ccccc3)=C2CN1Cc1cccc(Cl)c1 (stereo not given in full) | -0.39 | 0.507 | -0.015 | 0.271 | 0.799 | 1.08 | 1.07 | -2.31 (inactive) | 0.26 | -0.0047
22 | CC(C)NC(=O)[C@@]1(c2ccc([N+](=O)[O-])cc2)CC(=O)N(CC23CC4CC(CC(C4)C2)C3)[C@@H]1c1ccc(CO)cc1I | 0.765 | 0.0289 | 0.11 | 0.252 | 0.931 | 0.607 | 0.964 | -3.71 (inactive) | 0.481 | -0.0645
23 | CC(C)=CCCC(C)=CCON=C1[C@H]2CCn3c(=O)n(C)c(=O)n3[C@H]2[C@H](O)[C@@H]2O[C@H]12 | -0.315 | 0.491 | -0.156 | 0.585 | 0.38 | 0.763 | 1.05 | -0.713 (inactive) | 0.412 | -0.0673
